# Data from the supplement of paper PMC10849652.
# Targets with a hit are over-represented here; the source holds about 7,900 in all. About 0.6% of all pairs of compound and target were hits. A number with no mark means an inactive call.
# Tests used:
# Assay in all cases: log2 fold change, soluble protein after heating vs DMSO (PISA); higher = thermal stabilisation; K562 cells, 10 uM, 30 min; active = over 0.2 and 3.5 SD of the protein, either way, in both replicates (recomputed)
# [1] = compound: COC1=CC=C(C=C1)CN2C=CC3=C2C=C(C=C3)C(=O)NO
# Procedure, shortened: (§1)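 K562 cells (2×10^6 cells/mL) were treated with 10 μM compound for 30 min, and aliquots were heated for 3 min over 48°C-58°C. Pooled aliquots were extracted in PBS with 0.5% NP-40 at 4°C, and the supernatant after 21,000xg for 90 min was measured by TMTpro 16plex LC-MS/MS with channel sums equalised. Reported thermal stability, relative to control samples and from duplicates, is a log2 fold change.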
# filanesib = compound: CON(C)C(=O)N1N=C(c2cc(F)ccc2F)S[C@@]1(CCCN)c1ccccc1 [filanesib]
# Procedure, shortened: as §1
# zotarolimus = compound: CO[C@H]1C[C@@H]2CC[C@@H](C)[C@@](O)(O2)C(=O)C(=O)N2CCCC[C@H]2C(=O)O[C@H]([C@H](C)C[C@@H]2CC[C@H](n3cnnn3)[C@H](OC)C2)CC(=O)[C@H](C)/C=C(\C)[C@@H](O)[C@@H](OC)C(=O)[C@H](C)C[C@H](C)/C=C/C=C/C=C/1C [zotarolimus]
# Procedure, shortened: as §1
# idasanutlin = compound: COc1cc(C(=O)O)ccc1NC(=O)[C@@H]1N[C@@H](CC(C)(C)C)[C@](C#N)(c2ccc(Cl)cc2F)[C@H]1c1cccc(Cl)c1F [idasanutlin]
# Procedure, shortened: as §1
# alisertib = compound: COc1cc(Nc2ncc3c(n2)-c2ccc(Cl)cc2C(c2c(F)cccc2OC)=NC3)ccc1C(=O)O [alisertib]
# Procedure, shortened: as §1
# [2] = compound: COc1cc2nc(-c3cc(F)ccc3O)nc(N[C@@H]3CNC[C@H]3C(C)(C)O)c2cc1OC
# Procedure, shortened: as §1
# gefitinib = compound: COc1cc2ncnc(Nc3ccc(F)c(Cl)c3)c2cc1OCCCN1CCOCC1 [gefitinib]
# Procedure, shortened: as §1
# [3] = compound: COc1cccc2cc(-c3nc([C@H]4CC[C@H](C(=O)O)CC4)n4ncnc(N)c34)[nH]c12
# Procedure, shortened: as §1
# lapatinib = compound: CS(=O)(=O)CCNCc1ccc(-c2ccc3ncnc(Nc4ccc(OCc5cccc(F)c5)c(Cl)c4)c3c2)o1 [lapatinib]
# Procedure, shortened: as §1
# pictilisib = compound: CS(=O)(=O)N1CCN(Cc2cc3nc(-c4cccc5[nH]ncc45)nc(N4CCOCC4)c3s2)CC1 [pictilisib]
# Procedure, shortened: as §1
# [4] = compound: CS(=O)(=O)c1ccc(-c2cnc(N)c(C(=O)Nc3ccccc3)n2)cc1
# Procedure, shortened: as §1
# crizotinib = compound: C[C@@H](Oc1cc(-c2cnn(C3CCNCC3)c2)cnc1N)c1c(Cl)ccc(F)c1Cl [crizotinib]
# Procedure, shortened: as §1
# [5] = compound: C[C@@H]1COCCN1C2=NC(=NC(=C2)C3(CC3)S(=O)(=O)C)C4=C5C=CNC5=CC=C4
# Procedure, shortened: as §1
# [6] = compound: C[C@H](C1=CC=C(C=C1)C(=O)NC2=C3C=CNC3=NC=C2)N
# Procedure, shortened: as §1
# duvelisib = compound: C[C@H](Nc1ncnc2nc[nH]c12)c1cc2cccc(Cl)c2c(=O)n1-c1ccccc1 [duvelisib]
# Procedure, shortened: as §1
# gandotinib = compound: Cc1cc(Nc2cc(CN3CCOCC3)c3nc(C)c(Cc4ccc(Cl)cc4F)n3n2)n[nH]1 [gandotinib]
# Procedure, shortened: as §1
# tozasertib = compound: Cc1cc(Nc2cc(N3CCN(C)CC3)nc(Sc3ccc(NC(=O)C4CC4)cc3)n2)n[nH]1 [tozasertib]
# Procedure, shortened: as §1
# [7] = compound: Cc1cc(SCc2sc(-c3ccc(C(F)(F)F)cc3)nc2C)ccc1OCC(=O)O
# Procedure, shortened: as §1
# doramapimod = compound: Cc1ccc(-n2nc(C(C)(C)C)cc2NC(=O)Nc2ccc(OCCN3CCOCC3)c3ccccc23)cc1 [doramapimod]
# Procedure, shortened: as §1
# ispinesib = compound: Cc1ccc(C(=O)N(CCCN)[C@@H](c2nc3cc(Cl)ccc3c(=O)n2Cc2ccccc2)C(C)C)cc1 [ispinesib]
# Procedure, shortened: as §1
# Sequence of UniProt Q96GG9 (Q96GG9 whole entry, looked up): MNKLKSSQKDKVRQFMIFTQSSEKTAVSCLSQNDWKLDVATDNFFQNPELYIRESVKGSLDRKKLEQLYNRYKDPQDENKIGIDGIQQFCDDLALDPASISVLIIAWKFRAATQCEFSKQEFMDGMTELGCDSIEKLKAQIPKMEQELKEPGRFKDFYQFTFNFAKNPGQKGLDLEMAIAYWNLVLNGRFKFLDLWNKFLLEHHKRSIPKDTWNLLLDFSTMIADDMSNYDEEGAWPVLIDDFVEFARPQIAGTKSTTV
# Sequence of UniProt Q7L014 (Q7L014 whole entry, looked up): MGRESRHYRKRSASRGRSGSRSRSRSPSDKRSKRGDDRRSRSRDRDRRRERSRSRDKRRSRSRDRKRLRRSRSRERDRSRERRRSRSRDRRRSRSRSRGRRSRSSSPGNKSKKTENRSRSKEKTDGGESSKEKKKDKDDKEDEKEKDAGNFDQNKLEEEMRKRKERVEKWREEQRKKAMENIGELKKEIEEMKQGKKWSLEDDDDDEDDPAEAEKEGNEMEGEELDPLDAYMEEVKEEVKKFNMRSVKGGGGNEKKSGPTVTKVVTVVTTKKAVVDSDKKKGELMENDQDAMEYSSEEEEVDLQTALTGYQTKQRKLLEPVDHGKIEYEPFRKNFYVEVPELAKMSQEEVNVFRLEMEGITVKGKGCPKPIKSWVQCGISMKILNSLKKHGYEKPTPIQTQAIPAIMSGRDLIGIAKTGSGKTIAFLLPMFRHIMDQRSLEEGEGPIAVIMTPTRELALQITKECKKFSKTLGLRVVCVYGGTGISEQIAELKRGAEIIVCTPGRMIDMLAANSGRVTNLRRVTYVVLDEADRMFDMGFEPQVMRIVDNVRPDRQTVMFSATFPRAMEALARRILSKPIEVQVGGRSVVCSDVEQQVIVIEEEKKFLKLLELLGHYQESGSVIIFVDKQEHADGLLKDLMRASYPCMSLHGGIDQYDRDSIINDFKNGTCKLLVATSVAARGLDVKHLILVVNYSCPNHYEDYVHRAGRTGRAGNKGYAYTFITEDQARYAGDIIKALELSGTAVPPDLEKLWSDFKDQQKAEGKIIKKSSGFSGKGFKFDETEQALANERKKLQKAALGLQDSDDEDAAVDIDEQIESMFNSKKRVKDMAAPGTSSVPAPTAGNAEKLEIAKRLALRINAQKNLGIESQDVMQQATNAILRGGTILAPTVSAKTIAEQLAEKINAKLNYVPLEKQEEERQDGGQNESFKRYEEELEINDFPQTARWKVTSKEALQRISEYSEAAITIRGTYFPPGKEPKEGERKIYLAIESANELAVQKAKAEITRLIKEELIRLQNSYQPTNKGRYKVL
# Sequence of UniProt Q9NZN4 (Q9NZN4 whole entry, looked up): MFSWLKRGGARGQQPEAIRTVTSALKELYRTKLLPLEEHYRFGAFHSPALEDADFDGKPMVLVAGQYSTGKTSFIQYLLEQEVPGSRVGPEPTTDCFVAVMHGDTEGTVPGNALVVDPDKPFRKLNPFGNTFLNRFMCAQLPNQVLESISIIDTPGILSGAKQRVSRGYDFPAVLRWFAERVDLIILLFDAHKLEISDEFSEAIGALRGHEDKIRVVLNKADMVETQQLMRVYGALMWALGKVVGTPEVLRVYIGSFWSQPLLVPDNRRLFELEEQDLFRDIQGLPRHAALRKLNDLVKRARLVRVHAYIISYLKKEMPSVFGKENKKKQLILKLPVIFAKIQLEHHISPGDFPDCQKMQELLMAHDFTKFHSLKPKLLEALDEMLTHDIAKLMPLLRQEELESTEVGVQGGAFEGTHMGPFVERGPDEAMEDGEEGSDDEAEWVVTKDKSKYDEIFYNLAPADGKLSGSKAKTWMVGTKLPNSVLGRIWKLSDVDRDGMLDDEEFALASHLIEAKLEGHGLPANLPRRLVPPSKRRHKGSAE
# Sequence of UniProt Q9NX74 (Q9NX74 whole entry, looked up): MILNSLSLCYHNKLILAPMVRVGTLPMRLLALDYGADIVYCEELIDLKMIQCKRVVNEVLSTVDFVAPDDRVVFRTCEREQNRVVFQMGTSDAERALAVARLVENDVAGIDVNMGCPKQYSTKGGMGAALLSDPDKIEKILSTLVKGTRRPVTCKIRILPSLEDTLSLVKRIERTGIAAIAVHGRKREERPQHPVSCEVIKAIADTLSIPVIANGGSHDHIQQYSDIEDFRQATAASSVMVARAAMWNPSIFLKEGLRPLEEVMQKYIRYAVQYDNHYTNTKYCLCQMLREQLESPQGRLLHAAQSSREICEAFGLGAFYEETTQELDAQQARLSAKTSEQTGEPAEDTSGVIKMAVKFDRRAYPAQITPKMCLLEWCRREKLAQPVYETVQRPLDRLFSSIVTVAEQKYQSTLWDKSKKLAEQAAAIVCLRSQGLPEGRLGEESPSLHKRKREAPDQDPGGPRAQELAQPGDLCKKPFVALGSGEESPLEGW
# Sequence of UniProt O76075 (O76075 whole entry, looked up): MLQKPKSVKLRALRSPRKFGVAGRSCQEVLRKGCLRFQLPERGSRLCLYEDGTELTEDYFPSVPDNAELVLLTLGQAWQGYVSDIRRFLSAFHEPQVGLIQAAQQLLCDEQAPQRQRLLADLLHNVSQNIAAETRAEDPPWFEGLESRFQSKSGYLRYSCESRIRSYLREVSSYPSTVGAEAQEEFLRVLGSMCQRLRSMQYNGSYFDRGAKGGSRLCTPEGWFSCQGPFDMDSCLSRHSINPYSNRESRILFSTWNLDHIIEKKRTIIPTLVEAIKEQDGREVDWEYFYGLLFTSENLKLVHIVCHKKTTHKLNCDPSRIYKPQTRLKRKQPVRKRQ
# Sequence of UniProt P49366 (P49366 whole entry, looked up): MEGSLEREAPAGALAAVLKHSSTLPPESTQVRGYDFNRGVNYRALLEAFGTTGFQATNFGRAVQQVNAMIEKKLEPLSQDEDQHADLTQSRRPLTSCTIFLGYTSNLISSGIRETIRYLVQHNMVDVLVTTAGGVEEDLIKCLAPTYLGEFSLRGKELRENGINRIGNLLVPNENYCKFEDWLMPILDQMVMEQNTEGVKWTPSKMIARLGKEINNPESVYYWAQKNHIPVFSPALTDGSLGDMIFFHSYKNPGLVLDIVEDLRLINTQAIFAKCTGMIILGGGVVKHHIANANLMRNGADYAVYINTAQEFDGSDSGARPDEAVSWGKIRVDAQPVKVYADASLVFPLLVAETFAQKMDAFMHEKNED
# Sequence of UniProt Q5NDL2 (Q5NDL2 whole entry, looked up): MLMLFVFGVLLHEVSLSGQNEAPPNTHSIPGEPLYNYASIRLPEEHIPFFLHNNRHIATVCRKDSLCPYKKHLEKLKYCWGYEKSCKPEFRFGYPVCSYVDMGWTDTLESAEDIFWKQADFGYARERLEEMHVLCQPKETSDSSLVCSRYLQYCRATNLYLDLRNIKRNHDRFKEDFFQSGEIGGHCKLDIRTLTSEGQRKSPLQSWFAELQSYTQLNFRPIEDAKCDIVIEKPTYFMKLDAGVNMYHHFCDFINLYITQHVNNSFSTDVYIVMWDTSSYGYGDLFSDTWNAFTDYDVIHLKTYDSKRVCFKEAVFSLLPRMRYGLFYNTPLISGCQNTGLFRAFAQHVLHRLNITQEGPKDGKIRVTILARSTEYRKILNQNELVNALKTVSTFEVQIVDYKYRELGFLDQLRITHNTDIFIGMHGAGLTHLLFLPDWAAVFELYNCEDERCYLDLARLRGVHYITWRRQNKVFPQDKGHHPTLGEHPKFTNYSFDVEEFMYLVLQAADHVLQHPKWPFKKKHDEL
# Sequence of UniProt Q9H2P9 (Q9H2P9 whole entry, looked up): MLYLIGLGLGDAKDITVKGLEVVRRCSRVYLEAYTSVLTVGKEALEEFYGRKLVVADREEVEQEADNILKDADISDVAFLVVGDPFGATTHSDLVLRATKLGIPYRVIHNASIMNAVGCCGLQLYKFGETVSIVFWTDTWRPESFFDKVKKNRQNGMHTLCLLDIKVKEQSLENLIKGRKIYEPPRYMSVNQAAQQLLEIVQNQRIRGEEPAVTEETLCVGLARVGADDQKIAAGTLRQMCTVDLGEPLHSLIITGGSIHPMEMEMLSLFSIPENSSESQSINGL
# Sequence of UniProt Q96DA6 (Q96DA6 whole entry, looked up): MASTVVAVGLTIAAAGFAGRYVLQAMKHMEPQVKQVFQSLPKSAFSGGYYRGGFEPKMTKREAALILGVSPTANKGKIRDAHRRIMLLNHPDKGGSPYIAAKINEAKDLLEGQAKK
# Sequence of UniProt Q9BU89 (Q9BU89 whole entry, looked up): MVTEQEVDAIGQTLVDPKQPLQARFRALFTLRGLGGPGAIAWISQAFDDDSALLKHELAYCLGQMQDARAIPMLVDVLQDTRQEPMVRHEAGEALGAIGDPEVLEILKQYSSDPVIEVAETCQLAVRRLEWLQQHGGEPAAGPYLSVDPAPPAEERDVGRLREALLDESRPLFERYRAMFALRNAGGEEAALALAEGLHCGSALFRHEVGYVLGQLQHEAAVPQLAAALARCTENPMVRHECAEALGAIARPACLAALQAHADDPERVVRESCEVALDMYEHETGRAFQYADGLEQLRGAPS
# Sequence of UniProt P24534 (P24534 whole entry, looked up): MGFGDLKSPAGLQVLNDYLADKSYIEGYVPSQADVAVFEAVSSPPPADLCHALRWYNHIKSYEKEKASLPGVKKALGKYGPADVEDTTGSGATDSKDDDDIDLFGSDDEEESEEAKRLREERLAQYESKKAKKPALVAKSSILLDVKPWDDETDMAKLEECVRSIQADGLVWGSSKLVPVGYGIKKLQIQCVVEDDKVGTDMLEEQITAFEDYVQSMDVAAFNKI
# Sequence of UniProt P50402 (P50402 whole entry, looked up): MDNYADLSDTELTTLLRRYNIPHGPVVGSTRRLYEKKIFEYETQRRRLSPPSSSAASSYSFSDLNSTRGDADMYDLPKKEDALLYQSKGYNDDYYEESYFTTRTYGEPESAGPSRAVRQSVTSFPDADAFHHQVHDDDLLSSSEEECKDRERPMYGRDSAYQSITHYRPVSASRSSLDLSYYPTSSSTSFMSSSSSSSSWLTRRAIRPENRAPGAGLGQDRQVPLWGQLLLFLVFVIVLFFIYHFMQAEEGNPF
Target,log2 fold change [1],log2 fold change (filanesib),log2 fold change (zotarolimus),log2 fold change (idasanutlin),log2 fold change (alisertib),log2 fold change [2],log2 fold change (gefitinib),log2 fold change [3],log2 fold change (lapatinib),log2 fold change (pictilisib),log2 fold change [4],log2 fold change (crizotinib),log2 fold change [5],log2 fold change [6],log2 fold change (duvelisib),log2 fold change (gandotinib),log2 fold change (tozasertib),log2 fold change [7],log2 fold change (doramapimod),log2 fold change (ispinesib)
DCUN1D1 (UniProt Q96GG9),0.065,-0.003,0.015,-0.062,0.008,-0.021,0.004,0.031,0.019,0.015,-0.027,-0.061,-0.047,-0.067,0.004,-0.059,-0.004,0.002,-0.053,0.036
ECPAS (UniProt Q5VYK3),0.004,-0.004,0.033,-0.127,-0.001,0.055,-0.007,-0.087,-0.033,0.005,0,-0.18,0.01,0.081,0.024,-0.115,0.048,0.099,-0.032,-0.016
EEF1B2 (UniProt P24534),0.033,0.031,0.035,0.007,0.023,0.03,0.024,-0.061,-0.029,0.014,0.003,-0.018,-0.073,0.092,0.04,-0.043,0.052,0.013,-0.065,-0.024
CWC27 (UniProt Q6UX04),0.047,-0.017,-0.068,0.014,-0.043,0.061,0.021,-0.046,-0.004,-0.036,0.03,0.14,0.145,-0.001,0.144,0.033,0.077,0.169,-0.091,-0.017
DHPS (UniProt P49366),0.268 (active),-0.024,-0.001,0.03,-0.033,-0.047,-0.018,0.063,0.05,0.024,0.015,-0.008,0.043,-0.047,0.059,0.032,-0.046,-0.054,0.051,0.067
EFCAB14 (UniProt O75071),0.139,-0.018,0.147,0.027,0.043,-0.014,0.04,-0.04,0.021,0.06,0.045,-0.301 (active),0.083,0.041,0.006,-0.009,-0.097,-0.006,-0.01,-0.004
DNAJC19 (UniProt Q96DA6),0.096,-0.155,0.016,-0.004,-0.022,-0.205 (active),0.006,0.045,-0.012,0.025,0.008,-0.073,0.055,-0.089,0.004,0.011,0.007,-0.017,-0.011,-0.069
DDX46 (UniProt Q7L014),0.109,-0.003,0.046,0.029,0.434,0.001,0.041,-0.005,0.026,0.117,0.12,0.1,0.185,-0.025,0.144,-0.144,0.109,0.235,-0.087,0.197
DFFB (UniProt O76075),-0.016,-0.141,-0.093,-0.03,-0.004,0.06,-0.054,0.041,-0.015,-0.074,0.018,0.072,0.012,0.106,0.037,-0.017,-0.123,-0.012,-0.021,-0.006
DOHH (UniProt Q9BU89),-0.4,-0.151,0.022,-0.038,-0.062,-0.041,0.201,0.084,-0.006,-0.171,0.049,0.06,0.287,-0.154,0.055,0.029,0.127,0.022,0.005,-0.015
DPH5 isoform 5 (UniProt Q9H2P9),-0.01,-0.024,-0.002,-0.049,-0.037,-0.071,0.017,0.046,0.043,-0.006,0.017,0.092,0.072,-0.046,0.077,-0.011,-0.01,-0.01,-0.025,0.076
EMD (UniProt P50402),-0.049,-0.013,0.007,0.037,-0.08,-0.031,-0.053,0.074,-0.025,0.093,0.042,-0.215 (active),0.019,0.018,-0.033,-0.047,-0.049,0.015,0.018,-0.092
DUS2 (UniProt Q9NX74),-0.02,-0.014,-0.041,-0.004,-0.075,0.059,0.04,-0.11,0.043,-0.128,-0.017,0.048,0.084,0.045,0.012,0.036,-0.013,0.062,-0.006,0.097
DTWD1 (UniProt Q8N5C7),-0.227,-0.081,0.031,-0.115,-0.057,0.078,0.069,0.031,0.044,0.124,0.053,0.067,0.061,0.014,0.015,0.098,0.029,0.012,0.009,-0.001
EOGT (UniProt Q5NDL2),-0.026,0.053,0.013,0.036,0.028,0.056,0.008,-0.021,0.068,0.007,0.052,0,-0.054,0.069,0.045,-0.003,-0.05,-0.137,0.068,-0.006
EHD2 (UniProt Q9NZN4),0.001,-0.013,0.007,-0.025,-0.02,0.092,-0.034,0.055,-0.06,-0.051,0,-0.068,0.077,-0.008,0.048,-0.028,-0.003,0.002,0,-0.007
